High-throughput results deposited in PubChem BioAssay by National Center for Advancing Translational Sciences (NCATS).
D3 antag – qHTS of D3 Dopamine Receptor Antagonist: qHTS. AID 652054, 2013. 360,000 tested, 2.5% active. max response, negative = inhibition, %. D3R cells, DiscoveRx beta-arrestin luminescence, antagonist mode; stronger effect = lower value. D(3) dopamine receptor (Homo sapiens), P35462; in the data active = max response below about -50%; inconclusive = no clear call, values can overlap the other calls; also: % is scaled to controls: 0 for no effect and ±100 for the full control effect
Target sequence (P35462 whole entry, looked up): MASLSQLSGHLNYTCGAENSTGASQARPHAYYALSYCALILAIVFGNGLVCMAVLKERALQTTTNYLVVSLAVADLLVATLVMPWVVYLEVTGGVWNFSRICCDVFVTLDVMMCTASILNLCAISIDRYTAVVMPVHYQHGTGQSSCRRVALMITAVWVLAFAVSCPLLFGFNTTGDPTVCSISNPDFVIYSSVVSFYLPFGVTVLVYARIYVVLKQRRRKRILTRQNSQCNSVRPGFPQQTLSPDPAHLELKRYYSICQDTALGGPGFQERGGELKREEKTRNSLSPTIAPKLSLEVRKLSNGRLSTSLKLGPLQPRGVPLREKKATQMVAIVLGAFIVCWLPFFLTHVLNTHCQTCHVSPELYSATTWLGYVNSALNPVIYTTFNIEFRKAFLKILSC
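Cells expressing the human receptor were seeded at 1500 cells/well, incubated overnight at 37 degrees C in 5% CO2, then exposed to library compounds with dopamine controls for 90 minutes at 37 degrees C before luminescent detection.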
ATXN viability – Viability Counterscreen for Primary qHTS for Inhibitors of ATXN expression. S2 cells (HEK-293 line with an ATXN2-luciferase reporter) viability, CellTiter-Fluor protease fluorescence, 24 h. Potency, µM (top dose mostly 56.7 µM), usual class: cytotoxic. 400,000 tested, 0.49% active; also: potency is read from the fitted curve at half-maximal effect; nearly all actives have a fitted effect of over 40% in size
DRD3 agonist – qHTS of D3 Dopamine Receptor Agonist: qHTS | D(3) dopamine receptor (Homo sapiens), P35462 | max activation, % | 410,000 tested, 0.58% active | D3R DiscoveRx beta-arrestin cells, luminescence, 90 min; in the data active = max activation above about 30%; also: 0% is about no effect
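Cells at 1500/well, incubated overnight, then treated with pinned compounds (dopamine as control) for 90 min at 37 degrees C. DiscoveRx reagent added for 30 - 60 minutes at room temperature; luminescence read.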
ATXN2 expr inh – Primary qHTS for Inhibitors of ATXN expression. Potency, µM (titrated, usually from 57 µM), without a hit: top-dose activity change, negative = inhibition, most hits filed as inhibitors. 360,000 tested, 0.72% active. HEK-293 ATXN2-luciferase reporter, luminescence, 24 h. AID 1745845, 2022; also: potency is read from the fitted curve at half-maximal effect; % is scaled to controls: 0 for no effect and ±100 for the full control effect; nearly all actives have a fitted effect of over 55% in size
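ATXN2-luciferase reporter cells (luciferase flanked by upstream and downstream ATXN2 gene portions) were treated 24 h at 37 °C with compounds at up to 57 uM. SteadyGlo luminescence gave expression; GF-AFC fluorescence gave viability.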
TGFb SMAD3 inh – qHTS for Inhibitors of TGF-b; 410,000 tested, 1.2% active; HepG2 CAGA-GFP TGF-b/SMAD3 reporter, GFP fluorescence, 18 h; TGF-beta stimulated, 500 pg/mL final; Potency, µM (series often up to 46.1 µM), for inactives: at the highest dose activity, negative = inhibition, hits mostly inhibitors; AID 588855, 2011; also: potency is read from the fitted curve at half-maximal effect; % is scaled to controls: 0 for no effect and ±100 for the full control effect; nearly all actives have a fitted effect of over 65% in size
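HEPG2 CAGA-GFP cells (1000/well, DMEM with 1% FBS) were pre-incubated 2 h at 37 degrees C, given compound by pin tool, then stimulated with TGF-beta at 500 pg/mL final for 18 h before per-cell GFP fluorescence imaging.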
HepG2 viability – qHTS for Inhibitors of TGF-b: Cytotox Counterscreen | AID 588856, 2011 | 410,000 tested, 0.76% active | HepG2 CAGA-GFP viability, ATP luminescence, 18 h | Potency, µM (highest dose often 46.1 µM), for the others: top-dose activity change, negative = cytotoxicity, usual class: cytotoxic; also: potency is read from the fitted curve at half-maximal effect
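CellTiter-Glo luminescence gave cytotoxicity after 18 hours at 37 degrees C. The cells were HepG2 CAGA-GFP in 1% FBS DMEM, stimulated with 500 pg/mL TGF-beta after compound addition. %Activity was normalised to no-cell wells (complete cell-killing) and DMSO (no toxicity), and curves were fitted and classified.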
The depositor's hits bear a star; i = inactive; ? = inconclusive; . = no result given; ! = not active in a repeat; [ ] = dose if it differs, or a comment. Rows were chosen to be rich in hits. Some 4.7% of all compounds tested hit in one or more screens of this group. Unless noted, calls follow the shape of the dose curve; as a rule, active = well fitted curve in the direction sought with a large enough effect; inconclusive = small, poorly fitted or top-dose-only effect, or another doubt; inactive = no such curve, though single readings can be large; an effect the other way counts as inactive or inconclusive.

SMILES	D3 antag	ATXN viability	DRD3 agonist	ATXN2 expr inh	TGFb SMAD3 inh	HepG2 viability
CCC(CC)C(=O)Nc1cccc(/C(C)=N/NC(=O)c2c(Br)cnn2C)c1	-51.3*	i	-0.3	6.4%	-1.7%	4.1%
O=C(Cc1ccc(OCC2CCCCC2)cc1)NO	.	.	.	.	-6.4%	-35.4%
Cc1ccc(C)c(N2CCN(C(=O)CCCOc3cc(=O)n(C)c4ccccc34)CC2)c1	29.7	?	78.9*	?	-25.5%	-6.5%
O=[N+]([O-])c1ccc(N2CCN(C(=S)NCc3ccc(Cl)cc3)CC2)cc1	-53.0*	i	-3.4	.	?	-1.1%
COc1cccc(Nc2nc(C(N)Cc3ccccc3)cs2)n1 (stereo unspecified)	-22.1	?	-9.1	?	11.2µM*	-95.4%
Cc1cc2c(c(-c3cnccn3)c1)OC(CNC(=O)c1cc(C(C)C)[nH]n1)C2 (stereo unspecified)	.	i	.	.	.	.
Cc1ccccc1C(=O)NC1CC2CCCC(C1)N2Cc1ccccc1 (stereo unspecified)	-84.7*	i	-17.8	-11.3%	-17.6%	-22.4%
COc1ccc(NC(=O)CN2CCC(C(N)=O)CC2)cc1	-5.0	i	2.1	13.0%	-7.1%	-21.1%
CCOc1ccc(Cl)cc1CNCCNCC(C)O (stereo unspecified)	-70.9*	i	-32.9	0.0%	12.0%	-5.2%
CS(=O)(=O)c1ccc(S(=O)CC(=O)Oc2ccc(Cl)cc2)c([N+](=O)[O-])c1 (stereo unspecified)	-102.3*	?	-15.5	?	?	17.8µM*
Cc1ccc(NC(=O)CN(C)S(=O)(=O)c2ccc3nc(C)sc3c2)c(C)c1	.	.	9.5	.	.	-6.3%
CCC(Sc1nnc2c(n1)[nH]c1ccccc12)C(=O)Nc1ccccc1OC (stereo unspecified)	.	i	-13.5	58.0%	?	-22.3%
Cc1ccc(S(=O)(=O)/N=C2\C(=O)c3ccccc3C([O-])=C2n2cc[n+](CCC(C)C)c2)cc1	-75.6*	i	11.5	?	3.98µM*	7.08µM*
O=C(Nc1cccc(Cl)c1)NC1CCN(C2CCCCC2)C1 (stereo unspecified)	-103.4*	i	-18.2	-14.3%	1.6%	-13.8%
COc1cc(-c2noc(C)c2/C=C/c2ccc(C(=O)O)cc2)cc(OC)c1OC	0.0	i	-24.7	-3.0%	-0.6%	1.4%
COc1ccc(-c2csc(C(C)(NC(C)=O)c3ccc(OC)cc3)n2)cc1 (stereo unspecified)	-50.6*	i	-9.7	0.9%	8.1%	-19.1%
O=c1[nH]c(=O)n([C@H]2C[C@H](O)[C@@H](CO)O2)cc1C(F)(F)F	23.8	i	90.2*!	2µM*!	-5.7%	-13.1%
CCN(CCCNC(=O)c1cc(Nc2ccc(OC)cc2OC)nc2ccccc12)c1cccc(C)c1	.	i	-6.0	-6.5%	?	-21.7%
CN1CCN(C(c2ccccn2)c2cc(Cl)c3cccnc3c2O)CC1 (stereo unspecified)	-125.9*	i	-18.2	.	?	-12.9%
Cc1ccc(C)c(NC(=O)C(=O)NCC(c2cccnc2)N2CCN(c3ccc(F)cc3)CC2)c1 (stereo unspecified)	.	.	1.5	.	5.9%	-1.5%
COc1ccccc1C(=O)NCCC(=O)NCCC12CC3CC(CC(C3)C1)C2	-22.1	i	-8.2	-4.7%	9.7%	-28.3%
c1ccc2c(c1)nc1n2CCN1CCN1CCCC1	-111.6*	i	-35.9	-9.1%	?	-31.2%
O=C(Nc1ccccc1)C1=C[C@H](c2ccc(C(F)(F)F)cc2)C[C@H](OCc2ccc(CO)cc2)O1	13.5	?	21.5	?	12.6µM*	-32.4%
COC(=O)c1cccc(C(=O)N2CCc3c(cnc(C)c3CNC(=O)/C=C/c3cccs3)C2)c1	.	i	.	.	.	.
COCCCNc1oc(/C=C/c2cc(OC)c(OC)c(OC)c2)nc1C#N	.	.	11.8	.	-9.7%	-28.0%
SMILES	D3 antag	ATXN viability	DRD3 agonist	ATXN2 expr inh	TGFb SMAD3 inh	HepG2 viability
CCN1CCS/C1=C/C=C/C1=[N+](CC)CCS1	0.0	i	-5.4	?	-3.3%	-12.1%
O=C(N1CCN(Cc2ccccc2)CC1)C12CC3CC(CC(C3)C1)C2	-65.1*	i	0.9	-12.0%	3.7%	-29.3%
CN(C)c1ccc(/C=C/c2nc3ccccc3o2)cc1	.	.	.	.	1.6%	-24.1%
O=C(Cc1ccccc1)N/N=C/c1cc(Br)cc(Cl)c1O	?	.	-6.1	-26.7%[11.3 µM]	-1.5%	-16.3%
Cc1cccc(N2CCN(C(=O)c3cc(S(=O)(=O)N4CCC(C)CC4)cn3C)CC2)c1C	.	.	3.0	.	?	-6.7%
O=C(Nc1ccc(C(=O)OCc2cc(=O)n3c4c(sc3n2)CCCC4)cc1)c1ccc(F)cc1	.	.	7.4	.	15.0%	3.4%
O=C(Nc1ccn(CCCNC2CCN(Cc3ccccc3)CC2)c(=O)n1)OCc1ccccc1	-52.5*	?	-12.0	?	-1.1%	6.31µM*
CCOC(=O)C1CCCN(C(=O)CCS(=O)(=O)c2cc3c(cc2Cl)NC(=O)CO3)C1 (stereo unspecified)	.	i	-11.7	-0.3%	0.5%	-18.5%
Cc1ccc2c(c1)Oc1ccc([N+](=O)[O-])cc1C(=O)N2	0.0	i	-8.1	-24.4%	12.6%	1.4%
Cc1ccc(-c2cc(C(F)(F)F)n3nc(C(=O)N4CCN5CCCC5C4)cc3n2)cc1 (stereo unspecified)	-0.1	i	-1.7	-32.3%	22.0%	-22.6%
CC1=C(C(N)=O)C(c2ccc(C)cc2)n2nc(SCc3ccccc3)nc2N1 (stereo unspecified)	.	i	1.5	1.7%	0.0%	-21.7%
Cc1cc(-n2c(C)nc3ccccc3c2=O)ccc1NC(=O)C(F)(F)F	.	i	-0.4	-0.7%	?	-12.5%
CC(C)Cc1cc(CN2CCC(CO)(Cc3cccc(C(F)(F)F)c3)CC2)[nH]n1	-15.7	i	-15.8	-16.8%[11.3 µM]	?	15.8µM*
CCc1cccc(N2C(=O)N(CC(=O)NCc3cccc(OC)c3OC)c3ccccc3S2(=O)=O)c1	.	?	1.6	-9.5%	-4.2%	-3.5%
CCNC(=O)c1c(NC(=O)c2nc(S(=O)(=O)CC)ncc2Cl)sc2c1CCCC2	.	.	-28.2	.	1.41µM*	3.98µM*
CC(=O)OC1C(C)OC(Oc2c(-c3ccc(O)cc3)oc3cc(O)cc(O)c3c2=O)C(O)C1OC(C)=O (stereo unspecified)	.	.	.	0.8%	.	.
Cn1c(CCNC(=O)C2CC23CCN(C(=O)C2=CCCC2)CC3)nc2ccccc21 (stereo unspecified)	.	i	.	.	.	.
O=C(NC1CC2CCC(C1)N2Cc1ccccc1)c1ccccc1Cl (stereo unspecified)	-88.9*	i	-17.5	-8.8%	-4.5%	-2.8%
CN1CCN(c2ccccc2/C=N/NC(=O)c2cccnc2)CC1	-50.1*	i	-17.7	.	-2.8%	13.1%
O=C(NCCc1cnc[nH]1)Nc1cccc(C(F)(F)F)c1	?	i	-4.7	.	5.0%	2.3%
CS(=O)(=O)c1ccc(C(=O)OCc2nnc(-c3ccccc3)o2)cc1[N+](=O)[O-]	-59.9*	?	-15.3	?	?	-61.7%
